Source: PubChem BioAssay (several laboratories)
The list is not random: actives were taken first. Their share in the collection is about 3%.
SUMO Mot1 rescue: blocks SUMOylation pathway, rescuing yeast Mot1-301 growth. AID 2716. growth rescue, % at 18.8 µM. 1% of 320,000 active. S. cerevisiae Mot1-301 growth rescue, ATP luminescence, 38.5C; percent above DMSO median, 100 means doubled;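 active means every valid replicate shows activation above 250% relative to neutral control wells; inactive means the rest, any valid replicate at or below 250%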
CHT allo act: allosterically activates the human high affinity choline transporter; CHT-expressing cells, membrane potential dye, choline EC20; stronger effect = higher value; LV-AA mutant CHT in HEK293 cells; 0.49% of 310,000 active; B-score at 10 µM;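 active means initial fluorescence not abnormally high and integrated response B-score, plate-corrected, over 3 SD above library mean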
Target sequence (Q9GZV3 whole entry, looked up): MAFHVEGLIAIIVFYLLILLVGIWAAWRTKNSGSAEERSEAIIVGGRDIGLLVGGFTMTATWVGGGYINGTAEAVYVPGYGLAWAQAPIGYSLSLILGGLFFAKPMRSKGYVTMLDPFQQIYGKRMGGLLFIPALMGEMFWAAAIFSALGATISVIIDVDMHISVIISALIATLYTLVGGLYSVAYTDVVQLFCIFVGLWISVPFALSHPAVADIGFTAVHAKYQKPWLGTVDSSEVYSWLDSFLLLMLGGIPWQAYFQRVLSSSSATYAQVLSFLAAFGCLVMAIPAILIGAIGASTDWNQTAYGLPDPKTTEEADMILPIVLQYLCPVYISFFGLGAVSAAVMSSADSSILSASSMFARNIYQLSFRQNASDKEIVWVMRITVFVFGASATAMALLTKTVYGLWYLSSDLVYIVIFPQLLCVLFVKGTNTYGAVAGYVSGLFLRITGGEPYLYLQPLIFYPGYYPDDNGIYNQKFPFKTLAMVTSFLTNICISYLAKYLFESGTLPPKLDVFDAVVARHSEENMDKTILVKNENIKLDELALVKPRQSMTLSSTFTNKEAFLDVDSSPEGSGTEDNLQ
CHT block: human CHT choline transport inhibition. Q9GZV3. B-score at 10 µM. CHT-expressing cells, membrane potential dye, choline response; stronger effect = lower value. 0.86% of 310,000 active. AID 488975;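 active means B-score over 3 SD under the library average, and starting fluorescence ratio not unusually high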;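 further: choline stimulus applied at its EC90 after an EC20 pre-addition; B-score computed on integrated fluorescence ratio after choline addition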
NALP1 yeast inh: NALP1 inhibition | S. cerevisiae NALP1/ASC/caspase-1 growth, X-gal OD620, 72 h | inhibition, % at 10 µM | 0.61% of 280,000 active | AID 2071; in the data active means inhibition mostly above about 24%, no sharp cut-off; inactive means mostly below about 32%
NALP3 yeast inh: blocks the NALP3 inflammasome reconstituted in yeast. Yeast reconstituted NLRP3/ASC/caspase-1, beta-gal luminescence, 24 h. inhibition, % at 10 µM. 0.39% of 330,000 active;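 active means inhibition of 50% or more; inactive means inhibition below 50%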
Bfl-1 A1 inh: inhibitors of the anti-apoptotic protein A1, read as caspase activation | MEF A1-2A-BIM cells, Caspase-Glo 3/7 luminescence, 3 h; percent of clofoctol response, vehicle zero | caspase activation, % (no concentration beside the values) | 0.066% of 330,000 active;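 active means over half of replicate activation scores above 10%, or exactly half above 10 with the replicate mean above 10; inconclusive means replicate mean below 10 yet half the replicates above 10; inactive means over half of replicates below 10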
Yeast Mot1 SUMO: SUMO pathway inhibitors in yeast Mot1-301 growth; shares compounds with SUMO Mot1 rescue; S. cerevisiae Mot1-301 galactose growth, ATP luminescence, 24 h; -100 = growth of slx-deleted rescue strain; growth activity, percent, % at 42 µM; 2,300 tested, under 10 active;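 active means Signal drops as the depositor expects, and the fitted half-maximal dose is no more than ten times the top valid tested dose; inconclusive means Poor fit, or a flat curve whose signal drops by 30% to 70%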;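 further: more negative values mean stronger growth rescue toward the control strain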
Each line names hits and unclear results; the compound was inactive in the other large screens (follow-up assays come after a bar, where shown).

CCN(CC)C(=O)CSc1nnc(CCCCCNC(=O)OC(C)(C)C)o1	none
CCOC(=O)c1c(NC(=O)COC(=O)/C=C/c2ccccc2)sc(C(=O)NC)c1C	none (no result: CHT allo act, CHT block, NALP1 yeast inh)
CS(=O)(=O)N(CC(=O)N1CCCC1)c1cccc(Cl)c1Cl	SUMO Mot1 rescue 530 | Yeast Mot1 SUMO inactive
CC(=O)N1c2ccc(S(=O)(=O)N3CCC(C(=O)N4CCN(c5ccc(Cl)cc5)CC4)CC3)cc2CC1C (centres undefined)	none
O=C(CN1C(=O)NC2(CCCc3ccccc32)C1=O)NCc1ccc(Cl)cc1Cl (centres undefined)	none
CCSc1nnc(NS(=O)(=O)c2ccc(OC)cc2)s1	none
O=c1[nH]c2ccccc2nc1NCCN1CCOCC1	none
CS(=O)(=O)Nc1ccccc1C(=O)NCCSCc1ccccc1	SUMO Mot1 rescue 522.7 | Yeast Mot1 SUMO inactive
CC1(C)O[C@@H]2[C@H](O1)[C@@H](CO)O[C@H]2n1ccc(=O)[nH]c1=O	none (no result: CHT allo act, CHT block, NALP1 yeast inh)
C=CCNC(=O)NC(=O)COC(=O)CCCSc1nc2ccccc2[nH]1	SUMO Mot1 rescue 611.9 | Yeast Mot1 SUMO inactive
CC(=O)Nc1ccc(S(=O)(=O)Nc2ccccc2C(=O)N2CCCCC2)cc1	none
COc1ccc(CNC(=O)C/C(C)=N/NC(=O)c2ccc(OC)cc2OC)cc1	none
CCCCn1nc(C(=O)NCC(c2cccs2)N2CCOCC2)c2ccccc2c1=O (centres undefined)	none (no result: CHT allo act, CHT block, NALP1 yeast inh)
COCCCNS(=O)(=O)c1ccc(Oc2ncc(C(F)(F)F)cc2Cl)cc1	SUMO Mot1 rescue active | Yeast Mot1 SUMO inactive
CCCNC(=O)COC(=O)CCC(=O)c1cccs1	SUMO Mot1 rescue 422.1 | Yeast Mot1 SUMO inactive
COc1ccc(NC(=O)CN2C(=O)c3ccccc3S2(=O)=O)cc1OC	SUMO Mot1 rescue 404 | Yeast Mot1 SUMO inactive
O=C(NCCn1cccn1)C1CCC(=O)N(CCc2ccc(Cl)cc2)C1 (centres undefined)	none (no result: SUMO Mot1 rescue, Bfl-1 A1 inh)
Cn1c(N)c(C(=O)COC(=O)c2ccccc2C(F)(F)F)c(=O)n(C)c1=O	none (no result: CHT allo act, CHT block, NALP1 yeast inh)
O=S(=O)(NCCC1=CCCCC1)c1cccc2nsnc12	none (no result: SUMO Mot1 rescue, CHT allo act, CHT block, NALP3 yeast inh, Bfl-1 A1 inh)
O=C(c1cccc(Br)c1)c1coc2ccc(O)cc12	none (no result: CHT allo act, CHT block, NALP1 yeast inh)
CC(C)(C)c1nc(SCC(=O)NC2CCCC2)c2ccccc2n1	none
Cc1cccc(NS(=O)(=O)c2ccc3[nH]c(=O)cc(C(=O)O)c3c2)c1	SUMO Mot1 rescue 543.6 | Yeast Mot1 SUMO inactive
CCc1nn(C)c(N)c1C	SUMO Mot1 rescue 392 | Yeast Mot1 SUMO inactive
O=C(C[C@@H]1C/C=C\C[C@H](Cc2ccc(F)cc2)C(=O)OCCNC1=O)NCCO	none (no result: CHT allo act, CHT block, NALP1 yeast inh)
Cc1cc(OCC(=O)NCC2CCC(C(=O)O)CC2)c2c(C)c(C)c(=O)oc2c1 (centres undefined)	SUMO Mot1 rescue 358 | Yeast Mot1 SUMO inactive
CC(C)(C)C(=O)Nc1ccc(C(=O)COC(=O)c2ccccn2)cc1	none (no result: CHT allo act, CHT block, NALP1 yeast inh)
CCNc1ccccc(C(=O)/C=C/c2ccc3c(c2)OCO3)c1=O	SUMO Mot1 rescue 438.6 | Yeast Mot1 SUMO inactive
Cc1ccc(OCC(=O)OC2CCS(=O)(=O)C2)cc1 (centres undefined)	none
CCOc1ccccc1C(=O)OCC(=O)NCc1ccc2c(c1)OCO2	none (no result: CHT allo act, CHT block, NALP1 yeast inh)
CC(C)(C)C1CCC(=O)N(CCOc2ccccc2)CC1 (centres undefined)	none
OCCC1CN(C2CCC2)CCN1Cc1ccc(F)c(F)c1 (centres undefined)	none
O=C1CN(CC(=O)NC2CCCc3ccccc32)CCN1 (centres undefined)	Bfl-1 A1 inh inconclusive
Nc1ncnc2nc(SCC(=O)N3CCN(c4ccccc4)CC3)[nH]c12	SUMO Mot1 rescue active | Yeast Mot1 SUMO inactive
COc1cc(/C=C2\NC(=S)N(C)C2=O)ccc1OCc1cccc(F)c1	SUMO Mot1 rescue 563 | Yeast Mot1 SUMO inactive
COc1cc(CN2CCN(c3ncccn3)CC2)cc(OC)c1	SUMO Mot1 rescue 534 | Yeast Mot1 SUMO inactive
COc1ccc(C(=O)OCC(=O)NCc2ccc3c(c2)OCO3)cc1S(=O)(=O)N1CCOCC1	none (no result: CHT allo act, CHT block, NALP1 yeast inh)
CC(C)N1CCN(Cc2cccn2-c2nccs2)CC1CCO (centres undefined)	none
CN(CC(=O)Nc1cccc(F)c1)CC(=O)Nc1cccc(S(N)(=O)=O)c1	SUMO Mot1 rescue 740 (no result: NALP1 yeast inh) | Yeast Mot1 SUMO inactive
CCCCCC(=O)Nc1nnn(CCC)n1	SUMO Mot1 rescue active, NALP1 yeast inh 43 | Yeast Mot1 SUMO inactive
CCS(=O)(=O)N1CCCC(C(=O)NCc2cccnc2)C1 (centres undefined)	SUMO Mot1 rescue 362 | Yeast Mot1 SUMO inactive
O=C(Nc1cc(Cl)cc(Cl)c1)c1cnn2cccnc12	none
CCOc1cc(C(N)=O)cc(Cl)c1OCc1ccccc1	SUMO Mot1 rescue 442 | Yeast Mot1 SUMO inactive
CC1CCN(CCCCOc2ccc(Cl)cc2)CC1	SUMO Mot1 rescue 427.0 | Yeast Mot1 SUMO inactive
COc1ccc2c(c1)[C@H]1[C@H](CO2)[C@H](c2ccccc2)[C@]2(C)C(=O)Nc3ccc(F)cc3C(=O)N12	SUMO Mot1 rescue 904 (no result: CHT allo act, CHT block, NALP1 yeast inh) | Yeast Mot1 SUMO inactive
O=C(COc1cnc2ccccc2n1)NCCC1=CCCCC1	SUMO Mot1 rescue active | Yeast Mot1 SUMO inactive
O=C(Nc1ccc2snnc2c1)N1CCSCC1	none
CC1(C)NC(=O)N(CCCOc2ccccc2Br)C1=O	SUMO Mot1 rescue active (no result: Bfl-1 A1 inh) | Yeast Mot1 SUMO inactive
COC(=O)c1[nH]c2cc(C)ccc2c1NC(=O)CN1CCN(c2ccccc2OC)CC1	SUMO Mot1 rescue 492 | Yeast Mot1 SUMO inactive
CCOc1ccc(C(=O)N[C@H](C(=O)Nc2cccc(S(=O)(=O)N3CCOCC3)c2)C(C)C)cc1	none (no result: SUMO Mot1 rescue, CHT allo act, CHT block, NALP1 yeast inh, Bfl-1 A1 inh)
Cc1c(Br)c([N+](=O)[O-])nn1CC(=O)NCCc1c[nH]c2ccccc12	none
CCOc1ccccc1CN1CCN(Cc2ccc3cc(F)ccc3n2)CC1CCO (centres undefined)	none
CCC(C)c1ccccc1OCC(=O)NN1C(=O)c2ccccc2C1=O (centres undefined)	none
COc1ccc2c(c1)OC[C@H]1[C@H]2N2C(=O)c3ccccc3NC(=O)[C@@]2(C)[C@H]1c1ccccc1	SUMO Mot1 rescue 640 (no result: CHT allo act, CHT block, NALP1 yeast inh) | Yeast Mot1 SUMO inactive
CCC(CC)NC(=O)c1oc2ccccc2c1COc1ccccc1	SUMO Mot1 rescue 517.5 | Yeast Mot1 SUMO inactive
CNc1oc(-c2cccs2)nc1C#N	none
CC(=O)NC(=S)Nc1ccccc1F	none
COC(=O)[C@@H](NC(=O)Nc1ccc(S(N)(=O)=O)cc1)C(C)C	SUMO Mot1 rescue 373 | Yeast Mot1 SUMO inactive
Cn1c(=O)n(CCOc2ccc(Cl)cc2Cl)c2ccccc21	none
COc1cccc(OCc2cc(C(=O)N(Cc3ccccc3)CC3CC3)no2)c1	none
Cc1nc(CSc2nnc3scc(-c4ccccc4)n23)cs1	SUMO Mot1 rescue active (no result: Bfl-1 A1 inh) | Yeast Mot1 SUMO inactive
CCN(CC)CCCN(C(=O)c1ccc(Br)cc1)c1nc(-c2ccc(OC)cc2)cs1	none
CC1(NC(=O)Nc2cc([N+](=O)[O-])ccc2O)CCS(=O)(=O)C1 (centres undefined)	none (no result: CHT allo act, CHT block, NALP1 yeast inh)
Cc1cc2cc(CCNC(=O)CCc3ccccc3)c(=O)[nH]c2cc1C	none
